# Data as given in ChEMBL document CHEMBL3433997, “St. Jude Leishmania screening dataset” (2016).
# What was measured:
# Format in all cases: functional
# [1] = biological target: Solute carrier family 2, facilitated glucose transporter member 1 (Homo sapiens) (UniProt P11166); assay: ST_JUDE_LEISH: Cytotoxicity at 2uM final concentration against transgenic Leishmania Mexicana promastigotes LmGLUT1 that are glucose transport deficient and complemented with the human glucose transporter GLUT1. Activity is measured by DNA content using SYBR green in vitro
# [2] = biological target: Hexose transporter 1 (Plasmodium falciparum) (UniProt O97467); assay: ST_JUDE_LEISH: Cytotoxicity at 2uM final concentration against transgenic Leishmania Mexicana promastigotes LmPfHT that are glucose transport deficient and complemented with the Plasmodium falciparum hexose transporter. Activity is measured by DNA content using SYBR green in vitro
# [3] = biological target: Glucose transporter (Leishmania mexicana) (UniProt O61059); assay: ST_JUDE_LEISH: Cytotoxicity at 2uM final concentration against transgenic Leishmania Mexicana promastigotes LmGT2 that are glucose transport deficient and complemented with the L. Mexicana glucose transporter 2. Activity is measured by DNA content using SYBR green in vitro
# Sequence of Solute carrier family 2, facilitated glucose transporter member 1 (Homo sapiens) (P11166 whole entry): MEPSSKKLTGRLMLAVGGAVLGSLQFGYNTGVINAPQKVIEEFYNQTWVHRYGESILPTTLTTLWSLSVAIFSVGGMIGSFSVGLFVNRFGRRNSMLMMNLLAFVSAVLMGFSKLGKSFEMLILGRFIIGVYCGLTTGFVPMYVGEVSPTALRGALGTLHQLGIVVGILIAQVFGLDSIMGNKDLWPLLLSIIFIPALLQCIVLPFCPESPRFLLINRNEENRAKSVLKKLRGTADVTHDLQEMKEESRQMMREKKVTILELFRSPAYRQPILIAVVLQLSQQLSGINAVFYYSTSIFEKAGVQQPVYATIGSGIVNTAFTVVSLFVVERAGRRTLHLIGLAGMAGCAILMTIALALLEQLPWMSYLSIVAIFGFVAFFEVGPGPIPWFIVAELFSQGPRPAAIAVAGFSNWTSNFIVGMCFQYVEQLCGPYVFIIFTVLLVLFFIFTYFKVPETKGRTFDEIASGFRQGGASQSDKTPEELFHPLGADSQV
Compound,inhibition [1],inhibition [2],inhibition [3]
OC(CNc1ccnc(Nc2cccc(Cl)c2)n1)c1ccc(C(F)(F)F)cc1 (stereo unspecified),9.21%,7.14%,5.22%
CC(C)(C)CC(C)(C)c1ccc(O)c(CNC2CCCCC2)c1,1.96%,2.09%,-0.74%
Cc1ccc(NC(=O)c2ccc3ncccc3c2)cc1OC1CCN(Cc2ccsc2)CC1,3.79%,3.4%,2.95%
CC(=O)c1ccc2c(c1)CCN(CCC1CCC(NC(=O)c3cc4ccccc4[nH]3)CC1)CC2 (stereo unspecified),2.67%,-0.31%,3.71%
Cc1ccc(Nc2nc(N)c3ccccc3n2)cc1,22%,17.5%,4.74%
Cc1ccccc1C1CCN(C2CCC(NC(=O)c3ccc(-c4ccccc4F)o3)CC2)CC1 (stereo unspecified),3.69%,2.49%,1.85%
COc1cc(C=NN=c2cc(C)[nH]c3ccccc23)cc(OC)c1OC,3.56%,4.95%,1.6%
O=C1c2ccccc2-n2c1nc1ccccc1c2=O,-2.52%,-2.55%,-3.28%
CC(C)(C)c1ccc(C(=O)Nc2ccc(NC(=O)c3ccc([N+](=O)[O-])o3)cc2)cc1,3.39%,4.22%,1.76%
CN(C)Cc1c(O)ccc2[nH]c(-c3cccc(F)c3)nc12,2.87%,2.53%,0.64%
C[C@@H](C(=O)N1CCOCC1)N1CC[C@H](NS(=O)(=O)c2ccc3ccnc(N)c3c2)C1=O,-1.02%,-1.24%,-4.28%
CCc1c(CCNCCCCCCNCCc2ccc3c(c2C)OCO3)ccc2c1OCO2,8.6%,5.13%,10.6%
Nc1c2ccccc2nc2ccc(Cl)cc12,14.6%,16.4%,9.04%
CCOc1ccc2[nH]c(C)cc(=NN=Cc3ccc(Cl)cc3)c2c1,-0.27%,0.45%,-1.27%
O=C(NCc1ccc(Cl)c(Cl)c1)[C@H]1CNCCN1C(=O)c1ccccc1,2.83%,1.69%,2.44%
Cc1cc2c(cc1C(F)(F)F)N(C(=O)Nc1cc(OCCN(C)C)cc(C(F)(F)F)c1)CC2,-0.72%,-1.6%,-0.42%
CCc1ccc(NC(=O)N(CCCN2CCN(C)CC2)Cc2csc(-c3ccc(CNCc4ccccc4)cc3)n2)cc1,-1.59%,-0.93%,3.09%
Nc1ccc2[nH]cc(C3CCN(CC4CCC(NC(=O)/C=C/c5ccc(Cl)c(Cl)c5)CC4)CC3)c2n1 (stereo unspecified),-2.2%,-0.28%,-4.12%
COc1ccccc1C1CCN(CCCCNC(=O)c2ccc(NC(=O)c3ccc(Cl)cc3)cc2)CC1,1.27%,3.41%,2.05%
Cc1cc(NC2CCCC2)nc(Nc2ccccc2C)n1,12.6%,7.5%,4.09%
c1ccc(OCCCCN2CCCCC2)cc1,0.95%,0.56%,-4.15%
Cc1cc(N2CCCC2=O)ccc1-c1ccc(C(=O)N2CCC(Oc3cccc(Cl)c3)CC2)cc1,0.43%,1.95%,3.87%
CN(C)CCN(Cc1ccccc1-c1ccc(CNCCc2ccccc2)cc1)C(=O)c1ccccc1,3.46%,2.83%,3.1%
COc1ccc(N2CCN(CCCCNC(=O)c3ccc(NC(=O)c4ccc(C(F)(F)F)cc4)cc3)CC2)c(OC)c1,9%,8.75%,9.19%

Compound,inhibition [1],inhibition [2],inhibition [3]
CC(C)COc1ccc(C(O)C(CN2CCCCC2)c2ccccc2)cc1 (stereo unspecified),5.44%,1.93%,3.27%
O=C(NCC1CCC(CNCCCc2ccccc2)CC1)c1cc(Cl)cc(Cl)c1 (stereo unspecified),1.46%,0.53%,1.72%
COc1cc(CNC[C@@H](O)[C@H](Cc2ccccc2)NC(=O)c2cc(C3CCCC3)cc(N3CCCS3(=O)=O)c2)cc(OC)c1,4.36%,3.83%,4.45%
CCOc1ccc(C2CCN(CCCCNC(=O)c3ccc(NC(=O)c4ccc(Cl)cc4)cc3)CC2)c(OCC)c1,4.52%,3.34%,2.91%
CCc1ccc(-n2c(=O)c3cccnc3n2CC(=O)NC2CCCC2)cc1,1.13%,-0.35%,-1.74%
O=C(Nc1cccc(-c2cccc(-c3nc4cc(C(F)(F)F)ccc4[nH]3)c2)c1)c1ccc(=O)[nH]n1,10.7%,9.47%,9.62%
CCOc1c(OC)ccc2c1CCN(CCN1CCC(NC(=O)c3ccc(-c4cccc(C(F)(F)F)c4C(F)(F)F)cc3)CC1)C2,1.91%,1.96%,1.39%
N#Cc1cccc(Nc2ncc3c(-c4cccc(NC(=O)Cc5cccc(Cl)c5)c4)c[nH]c3n2)c1,3.15%,2.53%,0.18%
Cc1ccc(-c2nc3ccccc3o2)cc1NCc1cc(Cc2ccccc2)ccc1O,-0.71%,-0.23%,-0.6%
CCOc1cc(Cc2cnc(N)nc2N)cc(OCC)c1OCCCCC(=O)OC,4.55%,0.23%,0.19%
Cc1[nH]c(C)c(-c2ccc(CCc3ccc(N)cc3)cc2)c(=O)c1Cl,4.43%,6.39%,1.77%
COc1cc(-c2ccc3c(-c4ccc(C(=O)N5CCN(C)CC5)cc4)n[nH]c3n2)cc(OC)c1OC,0.99%,1.78%,5.3%
CSc1ccc2ccccc2c1CCNCCCCNCCc1c(SC)ccc2ccccc12,68.9%,96.1%,81.6%
O=C(NC1CCCCC1)N(Cc1ccccc1-c1ccc(CNCCc2ccccc2)cc1)C1CCN(Cc2ccccc2)CC1,4.39%,3.18%,-0.58%
FC(F)(F)c1ccc2[nH]c(-c3ccc(-c4ccc(CNCc5cnn(-c6ccccc6)n5)cc4)s3)nc2c1,2.88%,1.1%,2.24%
[O-][S+]1c2ccccc2Sc2ccccc21,2.27%,3.44%,1.95%
COc1ccc2nccc([C@@H](O)CN3CCC(NC(=O)c4nc(Cl)c(Cl)c(N)c4Cl)CC3)c2c1,-0.09%,-0.22%,1.55%
Clc1cc(Cl)cc(Nc2ccnc(Nc3cc(Cl)cc(Cl)c3)n2)c1,4.6%,2.75%,2.57%
Fc1cccc(C=NN=c2cc[nH]c3ccc(C(F)(F)F)cc23)c1,9.27%,8.79%,5.06%
O=C(CSc1nccn1Cc1ccco1)Nc1cc(C(F)(F)F)ccc1Cl,13.1%,10.5%,9.28%
O=C(N[C@@H](Cc1ccccc1)C(=O)NCCN1CCOCC1)c1ccc(O)c(-c2ccc(Cl)c(Cl)c2)c1,2.33%,2.47%,4.35%
Cc1cc(N[C@@H](CC(C)C)C(=O)NCCc2ccccc2)nc(NCCc2ccc(F)cc2)n1,-0.03%,0.66%,-1.31%
CC(=O)Nc1ccc(Nc2c3ccccc3nc3ccccc23)cc1,8.17%,7.37%,0.02%
O=C(Nc1cccc(F)c1)N(Cc1ccc(-c2ccc(CN3CCNCC3)cc2)cc1)C1CCN(Cc2ccccc2)CC1,-0.04%,-0.99%,-1.59%

Compound,inhibition [1],inhibition [2],inhibition [3]
Cc1ccc(O)cc1Nc1ccnc2ccc(C(C)(C)C)cc12,-2.04%,-2.63%,-2.07%
COc1ccc(CCON2C(=N)N=C(N)NC2(C)C)cc1OC,2.04%,2.62%,3.2%
CN1CCN(CCCN(Cc2csc(-c3ccc(CNCc4ccccc4)cc3)n2)C(=O)c2cc(F)cc(F)c2)CC1,4.63%,2.02%,1.42%
COc1cc(C(=O)Nc2nc3ccccc3[nH]2)ccc1OCC(=O)Nc1cccc(C(F)(F)F)c1,2.59%,2.67%,1.11%
COc1cc(-c2nc(-c3ccccc3)c(-c3ccccc3)[nH]2)ccc1OCCN(C)C,1.69%,1.4%,0.91%
COC(=O)c1cccc(NC(=O)NCCNc2ccnc(Nc3ccc(F)cc3)n2)c1,4.31%,3.02%,2.45%
CNCCNCc1cccc(-c2ccc(-c3nc4ccccc4[nH]3)s2)c1,1.51%,1.53%,5.06%
O=C(NCCCN1CCC(N2CCCCC2)CC1)c1ccc(N2CCOc3ccccc32)s1,1.25%,0.98%,3.19%
Cc1sc2cc(Cl)cc(Cl)c2c1S(=O)(=O)Nc1ccc2nccc(N3CCNCC3)c2c1,-1.42%,-0.22%,-0.24%
CCCc1cc(=O)[nH]c(-n2nc(C)cc2NC(=O)CC(c2ccccc2)c2ccccc2)n1,-2.15%,1%,2.15%
Clc1ccc(-c2cnc3ccc(NCCc4cccnc4)nn23)cc1,1.24%,-1.47%,0.12%
O=C(Nc1ccc(Cn2ncc(N3CCCNCC3)c(Cl)c2=O)cc1)Nc1cc(Cl)cc(Cl)c1,2.15%,3.38%,0.75%
COc1ccc(Cl)cc1S(=O)(=O)Nc1cccc(CCN2CCC(N3CCCCC3)CC2)c1,2.48%,4.55%,0.15%
COc1ccc(CN(C)CCOc2ccc(NC(=O)c3cccc4c(=O)c5cc(SC)ccc5[nH]c34)cc2)cc1OC,10.2%,8.45%,3.5%
CCCCOc1cc(OC)c2ccccc2c1CCNCCCCNCCc1c(OCCCC)cc(OC)c2ccccc12,105%,106%,104%
CC(C)c1ccc(NC(=O)NC2CCN(CCCCCN(C)C(=O)/C=C/c3ccc(Cl)c(Cl)c3)C2)cc1 (stereo unspecified),5.33%,7.26%,6.41%
Cc1ccccc1Nc1cc(Nc2ccccc2C)c2ccccc2n1,42.9%,42.2%,16.1%
Cc1cccc2nc(-c3ccc(-c4cccc(NC(=O)c5cncn5C)c4)cc3)[nH]c12,5.73%,5.37%,5.41%
O=C(Nc1nc2cc(S(=O)(=O)NCCc3ccc(F)cc3)ccc2n1CCCn1ccnc1)c1ccc(Cl)cc1,1.74%,2.83%,1.86%
CCn1ccc2c(N3CCCS3(=O)=O)cc(C(=O)N[C@@H](Cc3ccccc3)[C@H](O)CNC(C)(C)c3cccc(OC)c3)cc21,0.43%,2.4%,1.49%
CC(=O)Nc1ccc(OCCN(Cc2ccccc2OC(F)(F)F)c2ccc(C(F)(F)F)c(C#N)c2)c(Cl)c1,2.43%,2.88%,4.14%
CC(C#N)Cc1ccc(-c2cnc(N)c3cc(-c4ccnc(N)n4)ccc23)cc1 (stereo unspecified),5.38%,3.48%,-0.93%
Cc1cc2nc(-c3cc(-c4cccc(NS(C)(=O)=O)c4)cnc3N)[nH]c2cc1C,1.13%,0.27%,0.05%
C[C@H](Cc1ccc(S(=O)(=O)c2ccc(C[C@@H](C)NC[C@H](O)c3cccc(Cl)c3)cc2)cc1)NC[C@H](O)c1cccc(Cl)c1,2.7%,4%,2.18%
